# Test results taken from the supplement of paper PMC12669032.
# Unmarked numbers belong to inactive results.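 Rule for the calls: active = AUC reduced over 20% with Padj below 0.05 in at least 2 of 3 replicates; inactive = otherwise.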
# Columns and labels:
# Assay in all cases: growth AUC relative to DMSO control (median of replicates) (fraction); higher = more growth (less inhibition), active = hit call of the paper
# Details in all cases: 20 µM; 24 h
# Akkermansia muciniphila = tested on: Akkermansia muciniphila
# Procedure, shortened: (§1)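 Gut bacterial monocultures were grown anaerobically at 37 °C in mGAM, starting at OD600 0.05, with 20 µM compound (1% DMSO) in round-bottom 96-well plates under pierced gas-permeable seals. OD600 was read hourly for 24 h. Area under the growth curve (minimum OD set to 0) was normalised to the plate median of DMSO controls, or to row and column medians on the industrial chemical plate. The value is the median of three biological replicates grown on separate days.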
# Bacteroides caccae = tested on: Bacteroides caccae
# Procedure, shortened: as §1
# Bacteroides clarus = tested on: Bacteroides clarus
# Procedure, shortened: as §1
# Bacteroides dorei = tested on: Bacteroides dorei
# Procedure, shortened: as §1
# Bacteroides stercoris = tested on: Bacteroides stercoris
# Procedure, shortened: as §1
# [1] = tested on: Bacteroides thetaiotaomicron
# Procedure, shortened: as §1
# Bacteroides uniformis = tested on: Bacteroides uniformis
# Procedure, shortened: as §1
# [2] = tested on: Bifidobacterium longum subsp. longum
# Procedure, shortened: as §1
# Clostridium difficile = tested on: Clostridium difficile
# Procedure, shortened: as §1
# Collinsella aerofaciens = tested on: Collinsella aerofaciens
# Procedure, shortened: as §1
# Coprococcus comes = tested on: Coprococcus comes
# Procedure, shortened: as §1
# Escherichia coli ED1a = tested on: Escherichia coli ED1a
# Procedure, shortened: as §1
# Escherichia coli IAI1 = tested on: Escherichia coli IAI1
# Procedure, shortened: as §1
# Eubacterium rectale = tested on: Eubacterium rectale
# Procedure, shortened: as §1
# [3] = tested on: Fusobacterium nucleatum subsp. animalis
# Procedure, shortened: as §1
# Lactobacillus gasseri = tested on: Lactobacillus gasseri
# Procedure, shortened: as §1
# Lactobacillus paracasei = tested on: Lactobacillus paracasei
# Procedure, shortened: as §1
# Odoribacter splanchnicus = tested on: Odoribacter splanchnicus
# Procedure, shortened: as §1
# [4] = tested on: Parabacteroides distasonis
# Procedure, shortened: as §1
# Parabacteroides merdae = tested on: Parabacteroides merdae
# Procedure, shortened: as §1
SMILES,growth AUC (Akkermansia muciniphila),growth AUC (Bacteroides caccae),growth AUC (Bacteroides clarus),growth AUC (Bacteroides dorei),growth AUC (Bacteroides stercoris),growth AUC [1],growth AUC (Bacteroides uniformis),growth AUC [2],growth AUC (Clostridium difficile),growth AUC (Collinsella aerofaciens),growth AUC (Coprococcus comes),growth AUC (Escherichia coli ED1a),growth AUC (Escherichia coli IAI1),growth AUC (Eubacterium rectale),growth AUC [3],growth AUC (Lactobacillus gasseri),growth AUC (Lactobacillus paracasei),growth AUC (Odoribacter splanchnicus),growth AUC [4],growth AUC (Parabacteroides merdae)
CCOC(=O)C(SP(=S)(OC)OC)c1ccccc1 (stereo not given),0.867,0.974,0.933,0.973,0.986,0.938,0.929,1,1.04,1,1.02,0.991,0.976,0.821,0.904,1.05,1.02,0.958,0.746 (active),0.958
COCCOC(=O)C(C#N)(C(=O)c1ccccc1C(F)(F)F)c1ccc(C(C)(C)C)cc1 (stereo not given),1.07,0.937,0.965,0.927,0.941,1.01,0.942,1.01,0.943,0.885,0.971,0.953,0.966,1.05,1.03,0.839,0.908,1,0.723,0.946
Clc1ccccc1-c1nnc(-c2ccccc2Cl)nn1,0.748,0.892,0.969,0.974,1.25,0.999,0.974,0.825,0.997,0.942,0.911,0.99,0.978,0.997,0.943,0.964,0.79,0.887,0.991,1.03
CCc1ccc(C(=O)NN(C(=O)c2cc(C)cc(C)c2)C(C)(C)C)cc1,0.924,1.03,0.993,0.987,0.875,0.976,0.955,0.911,0.965,1,0.987,1.01,0.999,0.937,0.882,0.98,1.04,0.926,1.03,0.945
COP(N)(=O)SC (stereo not given),1.22,1.01,1.04,1.01,1.1,1.04,1.03,0.989,1.03,1.04,1.08,1.03,1.02,1.08,1.11,0.836,1.07,1.04,1.01,1.06
CC(C)(COCc1cccc(Oc2ccccc2)c1)c1ccc(OC(F)(F)Br)cc1,0.955,0.982,0.973,1.01,1.04,0.976,1.02,0.966,1.01,0.953,0.961,0.999,0.995,0.903,0.939,1.01,1.05,0.988,1.01,0.979
COP(=O)(OC)Oc1ccc(S(C)(=O)=O)c(C)c1,0.876,0.971,0.963,0.987,1.01,1,0.981,0.956,0.994,1.01,0.989,1,0.983,0.795,0.998,1.07,0.971,1.02,1.02,0.995
CCOc1ccccc1OS(=O)(=O)NC(=O)Nc1nc(OC)cc(OC)n1,1.02,1.05,0.972,1.05,0.901,1.01,0.993,0.967,1.13,1.03,1.01,1.01,1.01,0.938,1,1.11,0.736,1.15,1.02,1.02
